HT1080-NT tox: kills 2HG-producing HT-1080-NT fibrosarcoma cells. HT-1080-NT fibrosarcoma viability, CellTiter-Glo ATP luminescence, 48 h. Potency, µM (titrated, usually from 46.1 µM), hits mostly cytotoxic. actives 1.6% (n = 360,000);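 note: NT is the 2HG producing partner of a matched IDH1 knockdown line; nearly all actives have a fitted effect of over 55% in size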
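Viability of the 2HG-overproducing fibrosarcoma line after 48 hours of compound exposure at 37 degrees C was determined by luminescence with CellTiter-Glo, and concentration-effect curves were then fitted and categorized.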
KB-3-1 tox: KB-3-1 parental cell cytotoxicity; KB-3-1 viability, CellTiter-Glo ATP luminescence, 72 h; Potency, µM (series often up to 46.1 µM), most hits filed as cytotoxic; actives 1.4% (n = 400,000); AID 1347075; note: nearly all actives have a fitted effect of over 60% in size
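Cytotoxicity in the drug-sensitive parental line KB-3-1 was scored as loss of CellTiter-Glo luminescence following 72 h incubation with compound. Values come from curve fitting of normalized concentration-response data.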
MCF10A rereplic: induces DNA re-replication in MCF 10a normal breast cells; MCF 10A DNA re-replication, Hoechst nuclear intensity, 48 h; actives 2.9% (n = 350,000); AID 624296; Potency, µM (titrated, usually from 46.1 µM), usual class: activators; note: nearly all actives have a fitted effect of over 50% in size
HT1080 IDH1KD tx: HT-1080 IDH1 knockdown cell toxicity (counter line); HT-1080 IDH1 knockdown viability, ATP luminescence, 48 h; Potency, µM (titrated, usually from 46.1 µM), usual class: cytotoxic; actives 2% (n = 360,000); AID 686971
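Knockdown cells (IDH1KD HT-1080) received compounds 2 h after plating at 750 cells/well and were kept 48 h at 37 °C in 5% FBS RPMI. A CellTiter-Glo luminescence read gave % activity for curve fitting.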
KB-V1 MDR tox: kills drug-selected multidrug resistant KB-V1 cells; KB-V1 MDR cells viability, CellTiter-Glo, 72 h; Potency, µM (titrated, usually from 46.1 µM), most hits filed as cytotoxic; actives 3.4% (n = 400,000); note: nearly all actives have a fitted effect of over 60% in size
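Cytotoxicity via CellTiter-Glo luminescence after 72 h compound exposure at 37 degrees C. Cells: drug-selected KB-V1 line, DMEM phenol-red free plus 10% FBS. Compounds tested at multiple concentrations; normalized data fitted to concentration-effect curves.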
SW480 rereplic: induces DNA re-replication in SW480 colon adenocarcinoma cells; SW480 DNA re-replication, Hoechst DNA content imaging, 48 h; Potency, µM (series often up to 46.1 µM), hits mostly activators; actives 1.8% (n = 340,000); AID 624297; note: nearly all actives have a fitted effect of over 55% in size
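First, 250 cells per well were seeded. Next, compound or vehicle (23 nL) was pinned in, plates sat 48 hr at 37 C. Finally Hoechst was added for 40 min before fluorescence scanning.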
Numbers stand for hits; i = inactive; ? = inconclusive; nt = no result given; ! = not confirmed by another sample; [ ] = remark or other dose. Most compounds without a hit are left out; they make up all but 8% or so of the library. Calls come from the whole dose curve; as a rule, active = well fitted curve in the direction sought with a large enough effect; inconclusive = small, poorly fitted or top-dose-only effect, or another doubt; inactive = no such curve, though single readings can be large; an effect the other way counts as inactive or inconclusive.

SMILES | HT1080-NT tox | KB-3-1 tox | MCF10A rereplic | HT1080 IDH1KD tx | KB-V1 MDR tox | SW480 rereplic
Cn1nnnc1SCCNCc1ccc(OCc2ccccc2Cl)cc1 | nt | 23µM | nt | nt | ? | nt
O=C(NC(CSCc1ccccc1)C(=O)N/N=C/c1ccc(O)cc1O)c1ccc([N+](=O)[O-])cc1 (stereo not given) | 2.8µM | ? | i | 0.89µM | i | ?
O=S(=O)(Nc1ccc(N=Nc2ccc(O)c3ccccc23)cc1)c1ccccc1 | i | i | i | ? | i | i
CCS(=O)(=O)N1CCC(C(=O)N2CCc3ccccc3C2)CC1 | i | i | i | i | 13µM | i
COC(=O)c1cc(COc2ccc3oc(C)c(C(=O)OC)c3c2)c(C)o1 | ? | i | 15µM | ? | ? | 18µM
O=C(Nc1ccc2c(c1)OCCO2)C(c1ccnc2ccccc12)N1CCN(C/C=C/c2ccccc2)CC1 (stereo not given) | ? | ? | nt | 15µM | ? | nt
O=C(NCc1cccc(Cl)c1)c1cnc(N2CCCCC2)c2ccccc12 | nt | i | nt | nt | i | nt
O=C1CC(=O)N(CCNc2ncc(C(F)(F)F)cc2Cl)C(=O)N1 | i | i | ? | i | i | i
COCc1ccc(C(=O)Nc2cccc(S(=O)(=O)N(C)c3ccccc3)c2)cc1 | 6.5µM | i | i | i | ? | i
COC(=O)c1ccc(OC)c(CSc2nnc(COc3ccccc3)o2)c1 | i | i | i | ? | 21µM | i
Cc1cccc(NC(=S)N(CCCN2CCCC2)Cc2cccn2Cc2ccc(Cl)cc2)c1 | 13µM | ? | ? | ? | ? | i
CCN(CC)CCNC(=O)c1c(C)n(-c2ccccc2)c2cc(Br)c(OC)cc12 | ? | ? | ? | 16µM | i | i
O=C(Nc1cc2c(cc1Br)OCCCO2)c1cccnc1 | i | i | i | i | i | i
COc1cc(C2CC(c3cccnc3)=NN2c2ccc(F)cc2)cc(OC)c1OC (stereo not given) | i | i | ? | i | i | 8.2µM
COc1cc2cc(C#N)c(SCC(=O)OC(C)C)nc2cc1OC | nt | i | nt | nt | i | nt
CCOc1ccc(CCNC(=O)c2nnc(Cc3ccc(Cl)cc3Cl)o2)cc1OCC | nt | i | nt | nt | i | nt
CCOc1ccc(C(=O)Nc2ccccc2N2CCCC2)cc1 | i | 23.1µM | ? | i | ? | ?
CN(CC(=O)NCc1cccs1)S(=O)(=O)c1cccc2nsnc12 | i | i | i | i | 21µM | i
CCNc1nc(NCc2ccccc2)nc(SCC(N)=O)n1 | i | i | i | i | i | ?
O=[N+]([O-])c1ccc(NN=C2CC3CCC2C3)c([N+](=O)[O-])c1 (stereo not given) | i | i | nt | i | i | nt
Cc1oc2ncnc(N3CCCCC3)c2c1C(=O)N1CCN(c2ccc(Cl)cc2)CC1 | nt | i | nt | nt | i | nt
CCOc1cccc(-c2cc(C(=O)Nc3ccon3)c3ccccc3n2)c1 | i | i | i | i | 16µM | i
CCOC(=O)c1ccc(NC(=O)c2c(NCc3cc(OC)c(OC)cc3OC)sc3c2CCCC3)cc1 | nt | i | nt | nt | i | nt
CNC(=O)C[C@H]1C(=O)N(c2ccccc2)C[C@@H]1Cc1ccccc1 | i | i | nt | i | i | nt
O=C(C[C@H]1C[C@H](C(=O)N2CCOCC2)[C@@]2(CCC3CCCC3)c3[nH]c4cc(-c5ccco5)ccc4c3CCN2C1=O)NCCN1CCOCC1 | i | ? | ? | ? | i | ?
SMILES | HT1080-NT tox | KB-3-1 tox | MCF10A rereplic | HT1080 IDH1KD tx | KB-V1 MDR tox | SW480 rereplic
NC(=O)N/N=C\c1cc(Br)ccc1O | i | i | i | i | ? | i
Cc1ccc(-c2ccccc2NC(=O)CCl)o1 | i | i | ? | i[9.24 µM] | i | i
CC(=O)c1ccc(-c2nc3c4ccccc4ccn3c2C(C)=O)o1 | i | ? | i | i | 7.3µM | i
O=S1(=O)c2ccc(Br)cc2N2CCC[C@H]2CN1Cc1ccccc1 | ? | ? | 2.6µM | 5.8µM | 5.2µM | 5.2µM
CCN(C(=O)COc1cc(=O)n(CC)c2ccccc12)c1cccc(Cl)c1 | i | ? | i | i | 2.06µM | i
CCCCN(C)CCNC(=O)c1cc(-c2ccc(Cl)s2)nc2ccccc12 | nt | i | nt | nt | i | nt
COc1ccc(-c2n[nH]c3c2C(c2ccc(OC)c(OC)c2)N(c2ccccc2)C3=O)cc1 (stereo not given) | ? | ? | i | ? | 15µM | i
Cc1ccc2nc3c(cc(C(N)=S)c(=N)n3CCCOC(C)C)c(=O)n2c1 | ? | ? | ? | 11µM | ? | i
COc1ccc(CCNC(=O)c2cccc(S(=O)(=O)N3CCCCC3)c2)cc1 | i | i | i | i | i | i
Cc1nc2nncn2c(NCc2ccc(Cl)cc2)c1C | nt | 2.6µM | nt | nt | i | nt
O=C(N/N=C/c1ccc(O)cc1O)C(=O)N/N=C/c1ccc(O)cc1O | ? | ? | i | ? | i | 12µM
CC1CCN(CC(O)Cn2c3ccccc3c3ccccc32)CC1 (stereo not given) | i | i | i | i | ? | i
COc1ccc(CNC(=O)CCSc2nc(-c3ccc4c(c3)OCO4)cc(C(F)(F)F)n2)cc1 | i | i | 20.6µM | i | ? | ?
COc1cc(OC)cc(C(=O)N[C@H](C(=O)Nc2cc(C)cc(C)c2)C(C)C)c1 | i | i | i | i | i | i
COC(=O)c1cc(NC(=O)c2cccc(C(F)(F)F)c2)c(=O)oc1C/C=N/OCc1cccc(Cl)c1Cl | i | i | 18µM | i | i | i
COc1cccc(/C=C/c2nc(C#N)c(NCCN(C)C)o2)c1 | nt | i | nt | nt | i | nt
Cc1cc(C)nc(-n2ncc3c2CC(c2ccccc2)CC3=O)n1 (stereo not given) | i | i | i | i | i | i
COc1cc(CNC(C)c2ccccc2)cc(Br)c1OCc1ccccc1 (stereo not given) | 16µM | ? | ? | ? | ? | 23µM
CCc1nc(SCc2cc(=O)c3cc(F)ccc3[nH]2)n[nH]1 | nt | i | nt | nt | i | nt
Cc1ccc(NC(=O)Cn2c(=O)nc(-c3ccccc3F)c3cc(Cl)ccc32)c(Br)c1 | nt | 16µM | nt | nt | ? | nt
COc1ccc(Nc2nc3ccccc3c(=O)s2)c(OC)c1 | i | i | i | i | i | i
CC(C)(C)NC(=O)CSc1nc(Cc2ccccc2)nc2ccccc12 | i | i | 0.65µM | i | i | i
COc1cc2c(c(OC)c1OC)-c1ccc(OC)c(=O)cc1[C@@H](N(C)CC#CCO)CC2 | 0.0073µM | 0.052µM | ? | 0.16µM | ? | ?
CC(=O)[O][Al][O]C(C)=O | nt | nt | i | nt | nt | i
